According to PubChem BioAssay AID588707 (Southern Research Specialized Biocontainment Screening …, 2011):
Results filed as inconclusive are left out. Values without a mark were called inactive.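 The calls were made as follows: active = viability below 80% at one or more tested concentrations, flagged as toxic; inconclusive = replicate runs disagree on whether the viability criterion is met; inactive = viability at or above 80% at every dose.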

Assay: Vero E6 cell cytotoxicity, dose response, cytotoxicity control for P. falciparum PFM17LAP inhibitor project, M17 leucyl aminopeptidase campaign (AID 588707)
Conditions: CellTiter-Glo luminescence, 72 h; series mostly up to 50 µM; viability: at the top concentration

Row | Structure (SMILES) | viability
1 | O=C(CSc1nccc(=O)[nH]1)Nc1ccc(Oc2ccccc2)cc1 | 80%
2 | CC(C)C[C@H](N)C(=O)NO | 110%
3 | O=C(Nc1ccc(Cl)cc1)Nc1ccccc1C(=O)O | 82.2%
4 | Cc1cc(SCC(=O)Nc2ccccc2C(=O)O)nc2ccccc12 | 88.5%
5 | N[C@@H](Cc1c[nH]c2ccccc12)C(=O)NO | 104%
6 | COC(=O)c1ccccc1NC(=O)c1cc2cc3ccc(C)cc3nc2s1 | 92.9% [at 25 µM]
7 | COC(=O)c1cc(OC)c(OC)cc1NC(=O)c1sc2nc(C)ccc2c1N | 92.5%
8 | COC(=O)c1c(NC(=O)C2CC=CCC2C(=O)O)sc(C)c1-c1ccc(C)cc1 (configuration not stated) | 93.1%
9 | NC(N)=NCCC[C@H](N)C(=O)NO | 107%
10 | COC(=O)c1ccccc1NC(=O)c1ccc2c(Cl)c3c(nc2c1)CCC3 | 94.4% [at 25 µM]
11 | O=C(CSc1nccc(=O)[nH]1)Nc1ccc(N2CCOCC2)cc1 | 109%
12 | Cc1cc(=O)[nH]c(SCC(=O)Nc2ccccc2)n1 | 94.7%
13 | O=C(CSc1ccccc1)Nc1cccc2c1C(=O)NC2=O | 87.4%
14 | COc1ccc(-c2nnc(NC(=O)C3CC(C)=C(C)CC3C(=O)O)s2)cc1 (configuration not stated) | 92.6%
15 | COc1cc(NC(=O)CSc2ccccc2)c(C(=O)O)cc1OC | 105%
16 | O=C1OCCC1Sc1nnc(NC2CCCCC2)s1 (configuration not stated) | 95.9%
17 | CC1=C(C)CC(C(=O)Nc2nc(-c3cc(C)ccc3C)c(C)s2)C(C(=O)O)C1 (configuration not stated) | 89%
18 | O=C(O)c1ccccc1C(=O)Nc1nc2c(s1)CCCC2 | 96.9%
19 | Cc1ccc(NC(=O)CSc2nc(O)cc(=O)n2Cc2ccccc2)cc1 | 94.2%
20 | COC(=O)c1c(NC(=O)C2CCCCC2C(=O)O)sc2c1CCC(c1ccccc1)C2 (configuration not stated) | 81.5%
21 | O=C(CSc1nc(O)cc(=O)[nH]1)Nc1ccccc1 | 90.7%
22 | COC(=O)c1c(NC(=O)c2ccccc2C(=O)O)sc2c1CCCC2 | 87.6%
